Compounds without any hit were thinned out: in the full panel of roughly 83,000, 20% have a hit.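 Growth was measured after 48 h exposure to one concentration of compound in 96-well plates. Values under 10 count as active.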 Unmarked numbers belong to inactive results. Activity calls are given as the source filed them.

The assay relates to CAKI-1 renal. Description: NCI-60 one-dose screen, 48 h (100 = growth as untreated, 0 = no growth, -100 = all killed). As to conditions: 10 µM unless noted.
Take `N#C/C(C(=O)c1ccccc1)=C1/C(=O)Nc2ccc(F)cc21`: the growth is 86.3%.
`C=C(C)[C@@H]1CC[C@]2(C(=O)NCCCN)CC[C@]3(C)[C@H](CC[C@@H]4[C@@]5(C)CC[C@H](O)C(C)(C)[C@@H]5CC[C@]43C)[C@@H]12`: the growth was -54.5% [100 µM] (active).
For `O=C1/C(=C\c2cn(CC(O)CN3CCCCC3)c3ccccc23)c2ccccc2N1c1c(Cl)cccc1Cl` (stereo not drawn), the growth was -80.3% (active).
With `COc1ccc(OC)c([N+](=O)[O-])c1C(=O)CNC(C)=O`, the growth was 96.4%.
With `Nc1cccc2c1C(=O)c1cccc(NC(=O)c3ccccc3)c1C2=O`, the growth was 12%.
`CCNc1cc2c(cc1Br)-c1ccccc1C2=O`: the growth was 74.5%.
`CCOc1cccc2c(NC(C)CCCN(CC)CC)c(C)cnc12` (stereo not drawn): the growth was 103%.
Regarding `COc1cc(/C=C/C(=O)/C=C/c2ccc(-n3ccnc3C)cc2)ccc1O`, the growth was 95.6%.
`COc1cc(-c2nc(SCCC(C)C)nc(Nc3ccccc3)c2C#N)cc(OC)c1OC`: the growth was 72.4%.
`CN(C)C(=S)Sc1ccc([N+](=O)[O-])cc1[N+](=O)[O-]`: the growth is 4.43% (active).
Turning to `Nc1ccc(Cl)c([N+](=O)[O-])c1`, the growth was 78.8%.
Regarding `CCCCCCCCCCCCNC(=S)N/N=C/c1ccccc1O`, the growth is 65.4%.
With `CC1(C)CC[C@]2(C(=O)OC(=O)[C@]34CCC(C)(C)C[C@@H]3C3=CC[C@@H]5[C@@]6(C)CCC(=O)C(C)(C)[C@@H]6CC[C@@]5(C)[C@]3(C)CC4)CC[C@]3(C)C(=CC[C@@H]4[C@@]5(C)CCC(=O)C(C)(C)[C@@H]5CC[C@]43C)[C@H]2C1` the figure was 45.6% [100 µM]; with `COc1cccc(-c2[nH]c(=S)ncc2C(=O)c2ccccc2)c1`, 58.9%.
Consider `O=C(N=c1n(-c2ccccc2)nc2n1CCN2C1=NCCN1C(=O)c1ccc(Cl)cc1)c1ccc(Cl)cc1`, for which the growth is 75.2%.
For the compound `NC(=O)CC1C=CCC1` (stereo not drawn), the growth is 99.2%.
With `O=C(Nc1cccc2ccccc12)c1cc2ccccc2cc1O` the figure was -40% (active).
As for `Cc1ccc(N)c(O)c1`, the growth is 94.8%.
In the case of `CCOC(=O)CCC[P+](c1ccccc1)(c1ccccc1)c1ccccc1`, the growth is 101%.
Turning to `CCN(CC)c1cc(N)c(Cc2c(N)cc(N(CC)CC)cc2Cl)c(Cl)c1`, the growth was 65.7%.
Regarding `CSc1nc(N)c(N=Nc2ccc(S(=O)(=O)Nc3nnc(C)s3)cc2)c(=O)[nH]1`, the growth was 139%.
With `CC1(C)C(=O)/C(=C\c2cccnc2)C[C@]2(C)[C@H]3CC[C@@H]4[C@H]5[C@H](C(=O)/C=C/c6cccnc6)CC[C@]5(C(=O)O)CC[C@@]4(C)[C@]3(C)CC[C@@H]12`, the growth is -66% [100 µM] (active).
Take `N#CCCc1c[nH]c2ccccc12`: the growth was 87.3%.
On to `C[C@@H]1C[C@H]2C(=O)O[C@@H](C)[C@H](NC(=O)[C@H](Cc3cc(F)cc(F)c3)NC(=O)Nc3ccc(C4CC4)cc3F)C(=O)N3CCC[C@H]3C(=O)N3CCCC[C@H]3C(=O)N[C@@H](C)C(=O)N2C1`, for which the growth is 8.8% (active).
As for `CCN(CC)CCCC(C)Nc1c2ccc(C)cc2nc2ccc(OC)cc12` (stereo not drawn), the growth is 38%.
As to `C#CCNC(=O)CC[C@]1(C)[C@H]2CC[C@@H]3[C@@H]([C@@](C)(O)CCC=C(C)C)CC[C@@]3(C)[C@]2(C)CC[C@H]1C(=C)C`, the growth was 1.83% [100 µM] (active).
Regarding `CC1(C)CC[C@]2(C(=O)O)CC[C@]3(C)C(=CC[C@@H]4[C@@]5(C)C/C(=C/c6ccco6)C(=O)C(C)(C)[C@@H]5CC[C@]43C)[C@@H]2C1`, the growth was -35% [100 µM] (active).
For `C=C(C)[C@@H]1CC[C@]2(C(=O)O)CC[C@]3(C)[C@H](CC[C@@H]4[C@@]5(C)C/C(=C/c6ccco6)C(=O)C(C)(C)[C@@H]5CC[C@]43C)[C@@H]12`, the growth is -69.6% [100 µM] (active).
Regarding `C[n+]1cccc(NC(=O)c2ccc3ccc4ccc(C(=O)Nc5ccc[n+](C)c5)nc4c3n2)c1`, the growth is 52.3%.
With `Cc1ccc(S(=O)(=O)N/N=C2\CC3CCC2(C)C3(C)C)cc1` (stereo not drawn) the figure was 78.5%.
`CCOC(=O)c1nn(C2CCCCO2)c2ccc(NC(=O)Cn3nnc4ccccc43)cc12` (stereo not drawn): the growth was 97.6%.
As for `Cn1cc(-c2nnc(-c3cn(C)c4ncc(Br)cc34)o2)c2ccccc21`, the growth is 45%.
As for `O=C(Nc1ccc(Oc2ccc(F)cc2)c(Cl)c1)c1cccnn1`, the growth is 54.8%.

(Values after PubChem BioAssay (NCI).)
